This note sets out measurements from PubChem BioAssay (NCATS).

Inconclusive results are not listed. Calls of active or inactive are those of the source. Unless noted, the call rests on the fitted dose curve; in most records, active means well fitted curve in the direction sought with a large enough effect; inconclusive means small, poorly fitted or top-dose-only effect, or another doubt; inactive means no such curve, though single readings can be large; an effect the other way counts as inactive or inconclusive. A value given as a limit tells only on which side of the number the result lay.

A short description of experiment [1]: Primary qHTS for small molecule stabilizers of the endoplasmic reticulum resident proteome: Secreted ER Calcium Modulated Protein (SERCaMP) assay (AID 1508630). Further: on the % scale 0 is the no-effect control and ±100 the full control effect. Summed up: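 GLuc-SERCaMP-expressing SH-SY5Y cells, pretreated 16 h with compound, are challenged with thapsigargin to empty ER calcium stores; after 4 h, coelenterazine is added directly to the medium and luminescence is imaged.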
(Quantitative high-throughput screening tests each substance at several concentrations.)

Experiment [2] concerns the target Lysosomal acid glucosylceramidase (Homo sapiens) (UniProt P04062). Kind of experiment: Glucocerebrosidase-p2 (AID 348; in the data active means potency below about 10 µM; further: potency means the concentration at half of the fitted maximal effect). The note with it: purified GBA, blue fluorogenic substrate, 40 min. Summed up:
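Compounds titrated from 0.6 nM upwards against 0.2 nM enzyme in pH 5.9 citric acid/KH2PO4, taurocholate, tween-20; blue fluorogenic substrate 80 uM, 40 min room temperature, stopped and read Ex 365/Em 440 for AC50.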

A short description of experiment [3]: AP1 Signaling Pathway (AID 357; active means well fitted curve in either direction with a large enough effect, not every such curve was filed as active; further: on the % scale 0 is the no-effect control and ±100 the full control effect). To be noted: ME-180 AP-1-bla reporter, EGF-induced, beta-lactamase ratio, 5 h; at 7.69 µM (top of the series) unless noted. Summed up: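 AP-1-bla ME-180 cells with beta-lactamase reporter under AP-1 response element, stimulated with EC50 EGF; compounds titrated, 5 hours at 37 degrees Celsius. CCF4 read at 460/530 nm ratio; positive and negative modulators judged by AC50.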

Experiment [4] concerns the target Cytochrome P450 1A2 (Homo sapiens) (UniProt P05177). Kind of experiment: p450-cyp1a2 (AID 410; calls by dose curve;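 further: -100% = full effect of reference inhibitor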). Summed up:
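Luminescent readout of luciferin formed from Luciferin-ME by human CYP1A2; data normalized against complete inhibition by 57 uM furafylline. Enzyme 20nM, substrate 100uM at Km, 100mM KPO4 buffer, 60 min reaction at room temperature.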

A short description of experiment [5]: NFAT Signaling Pathway (AID 444; active means well fitted curve in either direction with a large enough effect, not every such curve was filed as active;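 further: carbachol stimulus at about its EC50 of 1 µM final; on the % scale 0 is the no-effect control and ±100 the full control effect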). The note with it: Jurkat NFAT-bla M1, carbachol, beta-lactamase ratio, 5 h; at 7.69 µM (top of the series) unless noted. Summed up: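 Read-out: CCF4 FRET ratio (460 nm/530 nm) after 1 h RT dye loading, used for %activity and AC50 from titration series. Cells: Jurkat NFAT-β-lactamase/M1 line, treated with compound plus 1 uM carbachol for 5 h, 37 °C.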

Experiment [6] is described as follows: Stat Signaling Pathway (AID 446; active means well fitted curve in either direction with a large enough effect, not every such curve was filed as active;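 further: ME-180 cervical cancer cells given 40 pM IL-6 alongside compound; SIE-controlled beta-lactamase reporter measured as 460/530 nm FRET emission ratio; on the % scale 0 is the no-effect control and ±100 the full control effect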). The note with it: ME-180 (cervical carcinoma) SIE beta-lactamase reporter, IL-6 stimulated, 5 h; at 7.69 µM (top of the series) unless noted. Summed up:
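ME-180 cells carrying a SIE-driven beta-lactamase reporter are stimulated with 40 pM IL-6 for 5 h at 37C in the presence of compound. The 460/530 nm FRET substrate ratio is read after 2.5 h at RT. Data are normalised to 300 pM IL-6 and to 125 nM JAK inhibitor controls.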

The target of experiment [7] is Glucocorticoid receptor (Homo sapiens) (UniProt P04150). Kind of experiment: GR-EFC Redistribution (AID 451; calls by dose curve; further: potency means the concentration at half of the fitted maximal effect). The note with it: CHO-K1 GR-EFC translocation, beta-gal luminescence, 2 h. Summed up: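 Translocation of GR-ED fusion to nuclear EA restores b-gal, read by luminescence after 1 h room-temperature detection. Engineered CHO-K1 biosensor cells, 1,000/well, exposed 2 h at 37 C to titrations up to 46 uM final.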

For experiment [8], the target named is 3',5'-cyclic-AMP phosphodiesterase 4B (Homo sapiens) (UniProt Q07343). Kind of experiment: qHTS Assay for Inhibitors of PDE-IV (AID 607; active means well fitted activation curve with a large enough effect in the main read-out, with a control signal flat, not every such curve was filed as active; further: % of control where 0% means no effect). Summed up:
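HEK293 ACTOne cells with CNG channel (1000/well), endogenous PDE4; membrane potential dye, compounds up to 22.9 uM final. Fluorescence Ex 535/Em 590; RO 20-1724 (100 uM final) as reference.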

For experiment [9], the target named is Cytochrome P450 3A4 (Homo sapiens) (UniProt P08684). Nature of the experiment: qHTS Assay for Activators of Cytochrome P450 3A4 (AID 885). Further: nearly all actives have a fitted effect of over 65% in size. Summed up:
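Human CYP3A4 (20 nM) with Luciferin-PPXE at 25 uM (its KM) in 200 mM KPO4; 10 min compound preincubation, then NADPH regeneration and 60 min reaction at RT. Luciferin read by luminescence; normalized to 57 uM ketoconazole full inhibition.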

Experiment [10] in a line: qHTS Assay for Lipid Storage Modulators (AID 1519; calls by dose curve). The note with it: Drosophila S3 cells, BODIPY lipid droplet/cell ratio, laser cytometry, cells loaded with oleic acid; for activity change, negative = inhibition: at 57.5 µM (top of the series). Summed up: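 Cells seeded at 5,000 per well were treated with compounds over a concentration series and loaded with oleic acid (400 uM, as added). Lipid droplet fluorescence (488 nm excitation, 500-530 nm channel) was read by laser-scanning cytometry and normalized to 20 uM Triacsin C.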

For experiment [11], the target named is Rap guanine nucleotide exchange factor 3 (Homo sapiens) (UniProt O95398). Kind of experiment: Confirmatory qHTS for agonist of cAMP-regulated guanine nucleotide exchange factor 3 (EPAC1) (AID 1645881).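 Further: EPAC1 catalysed release of BODIPY-GDP from Rap1B seen as fluorescence loss; 100% = effect of cAMP agonist control; nearly all actives have a fitted effect of over 75% in size.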
The target of experiment [12] is Rap guanine nucleotide exchange factor 4 (Homo sapiens) (UniProt Q8WZA2). Kind of experiment: Confirmatory qHTS for agonist of cAMP-regulated guanine nucleotide exchange factor 4 (EPAC2) (AID 1645884).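 Further: nucleotide exchange releases bodipy-GDP from Rap1 and this lowers its fluorescence; on the % scale 0 is the no-effect control and ±100 the full control effect; nearly all actives have a fitted effect of over 65% in size.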
Experiment [13] shares this target. Kind of experiment: Confirmatory qHTS for antagonist of cAMP-regulated guanine nucleotide exchange factor 4 (EPAC2) (AID 1645885). Further: on the % scale 0 is the no-effect control and ±100 the full control effect; nearly all actives have a fitted effect of over 25% in size.
Experiment [14] addresses Glucocorticoid receptor (Homo sapiens) (UniProt P04150). Nature of the experiment: GR-GFP Redistribution (AID 450;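 active means compounds whose dose series gives a full or clear partial fitted curve of increased nuclear translocation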; further: potency means the concentration at half of the fitted maximal effect). The note with it: U2OS GR-GFP nuclear translocation, laser cytometry, 2 h.
Experiment [15] deals with Mitogen-activated protein kinase 10 (Mus musculus) (UniProt Q61831). Nature of the experiment: JNK3 AlphaScreen Assay (AID 530; active means well fitted curve in either direction with a large enough effect, not every such curve was filed as active). Summed up: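 Compound titrations were preincubated 15 minutes at room temperature with substrate, antibody and pre-activated JNK3-containing HepG2 lysate. Reactions were started with 10 uM ATP and stopped with EDTA-containing bead buffer for AlphaScreen detection.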
(Alpha assays give light when donor and acceptor beads are brought close together.)

Experiment [16] concerns the target Dual specificity protein kinase CLK4 (Homo sapiens) (UniProt Q9HAZ1). Nature of the experiment: qHTS Assay for Inhibitors of CDC-like Kinase 4 (Kinase-Glo Assay) (AID 1770). Further: on the % scale 0 is the no-effect control and ±100 the full control effect; nearly all actives have a fitted effect of over 65% in size. Summed up:
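Luminescent ATP-depletion read-out (Kinase-Glo) after 4.5 h room-temperature reaction of Clk4 (25 nM final) with RS peptide (100 uM) and ATP (1 uM), pH 7.5 Tris buffer with MgCl2 and DTT.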

Experiment [17] has the same target. Nature of the experiment: qHTS Assay for Inhibitors of CDC-like Kinase 4 (ADP-Glo Assay) (AID 1771). Further: on the % scale 0 is the no-effect control and ±100 the full control effect; nearly all actives have a fitted effect of over 70% in size. Summed up: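 Luminescence from ADP-Glo reports ADP produced by 25 nM Clk4 acting on 100 uM RS repeat peptide with 1 uM ATP over 1 hr at room temperature; residual ATP is depleted before ADP is converted to ATP for detection.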
Experiment [18] addresses Ubiquitin carboxyl-terminal hydrolase 1 (Homo sapiens) (UniProt O94782). Kind of experiment: Inhibitors of USP1/UAF1: Pilot qHTS (AID 504865).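 Further: rhodamine fluorescence freed from ubiquitin-rhodamine substrate followed over time; top concentration of the series differs between compounds; on the % scale 0 is the no-effect control and ±100 the full control effect; nearly all actives have a fitted effect of over 35% in size.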 Summed up:
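Deubiquitinase activity followed as kinetic rhodamine fluorescence release from 150 nM Ub-Rho. 1 nM USP1/UAF1 with compound, after 15 min room-temperature preincubation, in HEPES pH 7.8 buffer containing TCEP, EDTA, BSA and Tween-20.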

The mark [19] stands for this setting: measured here: cell count channel max response.
Where [20] appears, read: measured here: lipid channel max response.

Glucocorticoid receptor (Homo sapiens), sequence (P04150 whole entry, looked up, the tested form may be a part): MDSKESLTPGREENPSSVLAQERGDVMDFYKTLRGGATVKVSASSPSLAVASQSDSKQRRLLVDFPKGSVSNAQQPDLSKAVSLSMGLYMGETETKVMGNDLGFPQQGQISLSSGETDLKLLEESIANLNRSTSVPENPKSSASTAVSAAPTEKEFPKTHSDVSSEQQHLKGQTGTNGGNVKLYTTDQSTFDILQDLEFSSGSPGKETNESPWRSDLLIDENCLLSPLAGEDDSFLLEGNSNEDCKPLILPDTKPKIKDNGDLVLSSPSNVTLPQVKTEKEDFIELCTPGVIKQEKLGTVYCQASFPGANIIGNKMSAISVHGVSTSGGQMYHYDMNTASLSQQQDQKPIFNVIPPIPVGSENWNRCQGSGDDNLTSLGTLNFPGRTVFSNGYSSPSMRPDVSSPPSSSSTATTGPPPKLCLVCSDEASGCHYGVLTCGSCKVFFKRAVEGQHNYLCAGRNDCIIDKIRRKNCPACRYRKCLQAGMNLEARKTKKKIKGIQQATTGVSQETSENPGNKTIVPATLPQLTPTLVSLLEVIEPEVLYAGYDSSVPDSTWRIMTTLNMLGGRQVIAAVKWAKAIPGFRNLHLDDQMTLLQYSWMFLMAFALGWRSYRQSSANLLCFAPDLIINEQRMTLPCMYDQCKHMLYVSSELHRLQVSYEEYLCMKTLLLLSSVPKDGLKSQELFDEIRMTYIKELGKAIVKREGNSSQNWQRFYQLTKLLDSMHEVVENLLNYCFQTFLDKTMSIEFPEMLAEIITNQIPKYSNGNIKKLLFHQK
3',5'-cyclic-AMP phosphodiesterase 4B (Homo sapiens), sequence (Q07343 whole entry, looked up): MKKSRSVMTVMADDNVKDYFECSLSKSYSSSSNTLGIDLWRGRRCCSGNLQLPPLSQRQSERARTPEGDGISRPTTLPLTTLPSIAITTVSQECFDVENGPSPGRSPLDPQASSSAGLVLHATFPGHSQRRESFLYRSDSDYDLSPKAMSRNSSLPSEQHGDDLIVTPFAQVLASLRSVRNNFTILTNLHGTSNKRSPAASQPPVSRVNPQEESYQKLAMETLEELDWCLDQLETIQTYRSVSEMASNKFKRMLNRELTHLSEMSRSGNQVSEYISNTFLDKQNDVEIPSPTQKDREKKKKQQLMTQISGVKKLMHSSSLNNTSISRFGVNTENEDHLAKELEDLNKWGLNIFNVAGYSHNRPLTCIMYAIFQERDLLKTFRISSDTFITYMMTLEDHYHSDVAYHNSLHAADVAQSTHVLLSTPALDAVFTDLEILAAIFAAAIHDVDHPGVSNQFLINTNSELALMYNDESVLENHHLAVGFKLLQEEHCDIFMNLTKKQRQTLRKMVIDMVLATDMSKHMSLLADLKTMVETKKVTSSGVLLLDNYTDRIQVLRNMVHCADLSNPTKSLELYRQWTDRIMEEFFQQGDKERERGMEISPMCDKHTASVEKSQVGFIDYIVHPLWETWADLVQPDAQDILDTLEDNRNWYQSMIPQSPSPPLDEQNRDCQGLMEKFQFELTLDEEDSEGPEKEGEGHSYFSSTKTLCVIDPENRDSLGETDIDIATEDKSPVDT
Lysosomal acid glucosylceramidase (Homo sapiens), sequence (P04062 whole entry, looked up): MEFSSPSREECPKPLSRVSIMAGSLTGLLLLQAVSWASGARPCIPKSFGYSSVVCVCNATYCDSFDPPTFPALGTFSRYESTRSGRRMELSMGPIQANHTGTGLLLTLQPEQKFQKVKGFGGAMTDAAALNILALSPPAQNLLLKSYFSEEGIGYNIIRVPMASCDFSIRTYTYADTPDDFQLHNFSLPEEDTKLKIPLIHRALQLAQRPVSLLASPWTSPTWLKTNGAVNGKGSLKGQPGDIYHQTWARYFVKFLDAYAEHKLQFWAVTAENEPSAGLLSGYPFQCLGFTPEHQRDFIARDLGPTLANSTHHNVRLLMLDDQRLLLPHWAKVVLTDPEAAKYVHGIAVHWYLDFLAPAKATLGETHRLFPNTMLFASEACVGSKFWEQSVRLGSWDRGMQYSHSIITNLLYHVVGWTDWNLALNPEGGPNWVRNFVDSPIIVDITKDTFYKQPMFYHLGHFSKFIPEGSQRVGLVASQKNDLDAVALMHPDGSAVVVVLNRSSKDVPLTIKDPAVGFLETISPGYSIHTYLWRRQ
Rap guanine nucleotide exchange factor 4 (Homo sapiens), sequence (Q8WZA2 whole entry, looked up): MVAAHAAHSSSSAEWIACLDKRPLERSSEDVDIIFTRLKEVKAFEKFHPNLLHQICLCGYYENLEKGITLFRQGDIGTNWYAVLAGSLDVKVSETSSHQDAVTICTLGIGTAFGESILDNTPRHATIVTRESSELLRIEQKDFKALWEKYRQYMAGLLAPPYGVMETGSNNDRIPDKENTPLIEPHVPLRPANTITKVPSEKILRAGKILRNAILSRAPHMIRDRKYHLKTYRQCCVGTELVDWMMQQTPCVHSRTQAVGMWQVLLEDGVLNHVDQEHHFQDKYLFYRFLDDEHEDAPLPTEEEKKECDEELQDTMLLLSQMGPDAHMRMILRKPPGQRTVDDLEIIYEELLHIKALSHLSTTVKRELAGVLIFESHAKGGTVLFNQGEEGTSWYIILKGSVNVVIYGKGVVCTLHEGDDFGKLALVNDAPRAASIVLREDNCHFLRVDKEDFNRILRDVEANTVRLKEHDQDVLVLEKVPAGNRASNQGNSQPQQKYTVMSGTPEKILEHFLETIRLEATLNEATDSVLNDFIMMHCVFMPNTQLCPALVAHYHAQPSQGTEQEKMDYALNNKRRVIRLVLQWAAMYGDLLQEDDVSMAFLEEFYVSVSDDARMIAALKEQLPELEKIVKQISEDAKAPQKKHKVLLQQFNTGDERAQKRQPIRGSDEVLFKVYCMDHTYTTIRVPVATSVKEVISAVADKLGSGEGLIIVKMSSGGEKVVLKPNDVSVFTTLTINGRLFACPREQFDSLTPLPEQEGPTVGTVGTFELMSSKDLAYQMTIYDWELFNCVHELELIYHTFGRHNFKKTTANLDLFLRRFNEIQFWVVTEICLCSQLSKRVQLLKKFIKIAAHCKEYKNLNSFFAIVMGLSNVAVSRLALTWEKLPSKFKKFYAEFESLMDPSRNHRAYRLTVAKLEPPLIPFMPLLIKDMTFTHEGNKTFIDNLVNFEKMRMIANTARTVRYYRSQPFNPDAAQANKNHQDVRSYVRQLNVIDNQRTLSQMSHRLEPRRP
Rap guanine nucleotide exchange factor 3 (Homo sapiens), sequence (O95398 whole entry, looked up): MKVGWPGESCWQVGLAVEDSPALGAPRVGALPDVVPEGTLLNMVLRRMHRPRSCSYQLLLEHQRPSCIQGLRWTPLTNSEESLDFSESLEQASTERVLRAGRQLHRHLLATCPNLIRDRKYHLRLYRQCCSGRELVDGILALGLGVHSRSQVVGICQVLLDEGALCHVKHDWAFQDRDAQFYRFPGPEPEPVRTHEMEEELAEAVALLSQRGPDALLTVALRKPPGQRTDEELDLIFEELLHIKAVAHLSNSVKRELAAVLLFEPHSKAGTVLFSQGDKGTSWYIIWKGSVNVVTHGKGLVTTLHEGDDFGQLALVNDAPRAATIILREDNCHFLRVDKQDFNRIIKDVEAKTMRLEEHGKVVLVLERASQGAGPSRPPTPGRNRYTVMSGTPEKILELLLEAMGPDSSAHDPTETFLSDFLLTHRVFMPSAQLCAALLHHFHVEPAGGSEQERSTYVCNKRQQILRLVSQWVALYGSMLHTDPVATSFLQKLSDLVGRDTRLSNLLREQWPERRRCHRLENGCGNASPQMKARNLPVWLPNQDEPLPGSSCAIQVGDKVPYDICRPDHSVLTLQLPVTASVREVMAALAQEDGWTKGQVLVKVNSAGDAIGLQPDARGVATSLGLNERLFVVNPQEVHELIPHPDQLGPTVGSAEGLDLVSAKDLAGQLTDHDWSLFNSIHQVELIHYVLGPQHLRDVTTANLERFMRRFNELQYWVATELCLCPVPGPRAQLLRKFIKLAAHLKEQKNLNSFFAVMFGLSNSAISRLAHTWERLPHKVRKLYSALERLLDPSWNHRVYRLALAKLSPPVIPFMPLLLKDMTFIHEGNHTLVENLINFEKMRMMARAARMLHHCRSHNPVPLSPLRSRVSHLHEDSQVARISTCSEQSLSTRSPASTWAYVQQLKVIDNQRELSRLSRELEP
Dual specificity protein kinase CLK4 (Homo sapiens), sequence (Q9HAZ1 whole entry, looked up): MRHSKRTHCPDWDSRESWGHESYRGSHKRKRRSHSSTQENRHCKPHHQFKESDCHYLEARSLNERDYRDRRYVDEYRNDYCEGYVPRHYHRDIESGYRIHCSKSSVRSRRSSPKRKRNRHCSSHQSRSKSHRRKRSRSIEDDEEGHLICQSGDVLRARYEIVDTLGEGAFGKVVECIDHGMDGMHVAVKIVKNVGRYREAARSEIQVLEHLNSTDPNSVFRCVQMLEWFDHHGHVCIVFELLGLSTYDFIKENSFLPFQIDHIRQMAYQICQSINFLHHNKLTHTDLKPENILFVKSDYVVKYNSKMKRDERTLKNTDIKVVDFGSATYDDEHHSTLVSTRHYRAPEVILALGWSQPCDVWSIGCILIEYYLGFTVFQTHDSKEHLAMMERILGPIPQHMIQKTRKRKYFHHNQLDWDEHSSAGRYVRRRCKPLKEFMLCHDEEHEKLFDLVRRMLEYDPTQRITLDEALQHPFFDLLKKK
Cytochrome P450 3A4 (Homo sapiens), sequence (P08684 whole entry, looked up): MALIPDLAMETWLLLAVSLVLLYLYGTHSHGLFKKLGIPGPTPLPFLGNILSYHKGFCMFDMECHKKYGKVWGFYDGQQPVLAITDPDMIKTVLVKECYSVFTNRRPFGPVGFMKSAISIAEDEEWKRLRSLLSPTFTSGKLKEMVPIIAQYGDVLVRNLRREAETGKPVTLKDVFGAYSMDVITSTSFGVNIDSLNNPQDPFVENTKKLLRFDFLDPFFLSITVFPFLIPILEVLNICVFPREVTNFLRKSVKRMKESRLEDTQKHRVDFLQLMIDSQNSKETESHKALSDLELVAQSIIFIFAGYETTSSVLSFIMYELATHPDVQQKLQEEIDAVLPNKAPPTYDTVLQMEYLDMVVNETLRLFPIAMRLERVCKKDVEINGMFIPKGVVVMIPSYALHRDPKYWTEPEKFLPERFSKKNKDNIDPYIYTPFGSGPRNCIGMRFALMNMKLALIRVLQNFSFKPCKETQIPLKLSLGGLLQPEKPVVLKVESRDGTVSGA

In the case of `COc1ccc(-c2cc3ccccc3c(=O)o2)cc1`, in experiment [1], the Potency result was “inactive”.
On to `Cc1cn2c(=O)c3ccccc3nc2n2c(=O)c3ccccc3nc12`, for which the Potency result in experiment [1] is “inactive”.
As for `C=CC(C)(O)CC1[C@@]2(C)CCCC(C)(C)C2CC[C@]1(C)O` (some centres undefined), the Potency entry in experiment [1] was “inactive”.
Consider `C[C@@]12CC(=O)C3=C(CCCC3=O)N1CCc1ccccc12`, for which the Potency result in experiment [1] is “inactive”.
Consider `COc1ccc2c(c1OC)C(=O)N1c3ccccc3C(=O)OC21` (centres undefined), for which the Potency entry in experiment [1] is “inactive”.
With `O=c1ccc2ccc(O[C@@H]3O[C@H](CO)[C@@H](O)[C@H](O)[C@H]3O)c(O)c2o1`, the Potency result in experiment [1] is “inactive”.
The same measure, in the same setting: for `CC1CCC(C(C)[C@H]2CCC3C4CC(=O)C5C[C@@H](O)CC[C@]5(C)C4CC[C@@]32C)=NC1` (some centres undefined) the value was “inactive”.
Take `COc1cccc2c3c(c(C)nc12)CC(CO)O3` (centres undefined): in experiment [1], the Potency result was “inactive”.
For the compound `COc1ccc2c(c1)OC[C@H]1c3cc4c(cc3O[C@@H]21)OCO4`, in experiment [1], the Potency result is “inactive”.
On to `COc1cc2c(cc1OC)OC(C)(C)C=C2`, for which the Potency entry in [1] was “inactive”.
For `CC1=C2C(=CO[C@H](C)[C@H]2C)C(=O)C(C(=O)O)=C1O`, in experiment [1], the Potency entry is “inactive”.
In the case of `COc1ccc(C(=O)N2CCC3(CC2)CN(c2ccncc2)C3)cc1`, the figures for the Potency in [2] and in experiment [7] were > 11.4 µM (inactive) and > 46 µM (inactive), respectively. Further, the figures for the activity change, negative = inhibition in experiment [3], in [5] and in [10] were 4.67% (inactive), -16% (inactive) and -1.18% (inactive), respectively. Further, the Potency entry in experiment [4], in experiment [8], in experiment [9], in experiment [1] and in experiment [13] was “inactive” in each case. In addition, in experiment [6], the activity, negative = inhibition was 5.81% (inactive). Further, the max response in [10] (setting [19]) is -4.69%; in [10] (setting [20]), -4.19%. In addition, the compound was called inactive in experiment [11] and in experiment [12].
`CC1=CC(=O)OC1Cc1ccc2ccccc2n1` (centres undefined): the Potency result in [1] was “inactive”.
In the case of `COc1ccc(-n2c(=O)c(-c3cc(F)cc(F)c3)nc3cnc(N(C)C)nc32)cc1`, the Potency was > 11.4 µM (inactive) in experiment [2], > 9.22 µM (inactive) in experiment [14] and > 46 µM (inactive) in experiment [7]. Further, the activity change, negative = inhibition in experiment [5] was 17.5% (inactive); in experiment [10], 5.64% (inactive). Also, the result in experiment [15], in [11] and in experiment [12] was inactive. The Potency entry in experiment [8], in [16], in experiment [17], in [18], in [1] and in [13] was “inactive” in each case. Also, the max response came out at 11.6% in experiment [10] (setting [19]) and 18.1% in [10] (setting [20]).
Take `Cc1cn(C2OC[C@@H](O)[C@@H]2CO)c(=O)[nH]c1=O` (some centres undefined): in experiment [1], the Potency entry was “inactive”.
With `O=C1c2ccccc2-n2c1nc1ccccc1c2=O`, the Potency entry in experiment [1] was “inactive”.
Take `Cc1noc(C)c1C(=O)N1CCC2(CCN(Cc3ccc(C#N)cc3)CC2)CC1`: the figures for the Potency in experiment [2] and in experiment [7] were > 11.4 µM (inactive) and > 46 µM (inactive), respectively. Moreover, the activity change, negative = inhibition in experiment [3] is 22% (inactive); in experiment [10], -1.31% (inactive). Besides, in experiment [6], the activity, negative = inhibition is 2.67% (inactive). Besides, the Potency entry in [8], in [1] and in [13] was “inactive” throughout. For the same compound, the max response in experiment [10] (setting [19]) stood at 9.89%; in experiment [10] (setting [20]), 10.9%. Further, the call in experiment [11] and in [12] was inactive.
For `COC(=O)C1C(=O)C(C(=O)/C=C/c2ccco2)C(=O)CC1(C)C` (centres undefined), the Potency entry in [1] is “inactive”.
Take `COC(=O)C1=COC(O[C@H]2OC(CO)[C@H](O)C(O)C2O)[C@H]2C1C(=O)C[C@@H]2C` (some centres undefined): in experiment [1], the Potency result was “inactive”.
As for `COCCn1c(=O)c(CCc2ccccc2)nc2cnc(Nc3cccc(OC)c3)nc21`, the results for the Potency in experiment [2] and in experiment [7] were > 11.4 µM (inactive) and > 46 µM (inactive), respectively. Further, the values for the activity change, negative = inhibition in experiment [3], in experiment [5] and in experiment [10] were 13.2% (inactive), 5.55% (inactive) and -3.18% (inactive), respectively. For the same compound, in experiment [6], the activity, negative = inhibition was 0.869% (inactive). Besides, the compound was classed as inactive in [15], in experiment [11] and in [12]. The max response in experiment [10] (setting [19]) came out at 22%; in experiment [10] (setting [20]), 18.9%. Besides, the Potency entry in [1] and in experiment [13] was “inactive” throughout.
With `O=C(NC[C@H](O)c1ccccc1)c1ccccc1`, the Potency entry in [1] was “inactive”.
The same measure, in the same setting: under `CC1=CC2C(=O)c3cccc(O)c3C(=O)C2C(O)=C1` (centres undefined) stands “inactive”.
As to `COc1cc(C/C=C\c2ccccc2)c(OC)cc1O`, in experiment [1], the Potency result is “inactive”.
With `CC(=O)OC[C@@]1(O)C[C@@]23CC[C@@H]4c5ccoc5CC[C@@]4(C)[C@@H]2CCC1C3`, the Potency entry in experiment [1] was “inactive”.
With `O=c1oc2cc(O)ccc2cc1-c1ccc2c(c1)OCCO2`, the Potency entry in [1] was “inactive”.
Take `Nc1nc(=S)c2ncn([C@@H]3O[C@H](CO)[C@@H](O)[C@H]3O)c2[nH]1`: the Potency entry in experiment [1] is “inactive”.
Take `COC(=O)[C@H]1Cc2c([nH]c3ccccc23)CN1C(=O)COc1ccc2c(C)cc(=O)oc2c1`: in experiment [1], the Potency entry is “inactive”.
